In PubChem BioAssay (NCATS):
Several values for one entry are separate records, joined by “and”; a condition that tells them apart may be missing. Identical values can stand only once. Records with an inconclusive call do not appear. Activity calls are given as the source filed them. The call rests on the fitted dose curve; in most records, active means well fitted cell-killing curve with a large enough effect; inconclusive means small, poorly fitted or top-dose-only effect, or effect the other way; inactive means no such curve, though single readings can be large or run the other way.

Assay: Viability qHTS for spleen associated tyrosine kinase inhibitor (SYKi) drug resistant MV4-11 cells (AID 1963824); further: nearly all actives have a fitted effect of over 35% in size
Conditions: SYKi-resistant MV4-11 viability, CellTiter-Glo, 72 h; series mostly up to 45 µM
Summary of the method: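 CellTiter-Glo luminescence, read 10 min after reagent addition, reports viability after a 72 hr compound exposure. Cells are an MV4-11 line made resistant to SYK inhibition, seeded at 500 per well onto compound-containing plates.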
Potency means the concentration at half of the fitted maximal effect.

Row | SMILES | Potency
1 | CCCC(=O)Nc1ccc(O)c(C(C)=O)c1 | inactive
2 | NC(=NCCCCCCN=C(N)/N=C(\N)Nc1ccc(Cl)cc1)/N=C(\N)Nc1ccc(Cl)cc1 | 2.99 µM (active) and 1.64 µM (active)
3 | COc1ccc(/C=C/C(=O)Nc2ccccc2C(=O)O)cc1OC | inactive
4 | C[C@H]1[C@H](O)O[C@@H]2O[C@@]3(C)CC[C@H]4[C@H](C)CC[C@@H]1[C@@]24OO3 | 0.731 µM (active)
5 | Cc1cc(C)c2c(c1)[C@@H](N(Cc1cc(C(F)(F)F)cc(C(F)(F)F)c1)c1nnn(C)n1)CCCN2CC1CCC(C(=O)O)CC1 (stereo partly specified) | 18.6 µM (active)
6 | N#Cc1ccnc(N2C(=O)CC[C@H]2C(=O)N(c2cncc(F)c2)C(C(=O)NC2CC(F)(F)C2)c2ccccc2Cl)c1 (stereo partly specified) | inactive
7 | CC(=O)OCC(=O)[C@@]1(O)CCC2C3CCC4=CC(=O)CC[C@]4(C)C3[C@@H](O)C[C@@]21C (stereo partly specified) | inactive
8 | C=CCN1C[C@H](C(=O)N(CCCN(C)C)C(=O)NCC)CC2c3cccc4[nH]cc(c34)C[C@H]21 (stereo partly specified) | 16.6 µM (active)
9 | CCN1CCN(Cc2ccc(NC(=O)c3ccc(C)c(/C=C/c4cnc5[nH]ccc5c4OC)c3)cc2C(F)(F)F)CC1 | 20.6 nM (active) and 83.3 nM (active)
10 | Nc1ncnc2c1ncn2[C@@H]1O[C@H](CO)[C@@H](O)[C@H]1O | inactive
11 | COc1cc(/C=C/C(=O)O[C@H]2CC[C@]34C[C@]35CC[C@]3(C)[C@@H]([C@H](C)CCC=C(C)C)CC[C@@]3(C)[C@@H]5CC[C@H]4C2(C)C)ccc1O | 16.4 µM (active)
